Columns and labels:
Assay in all cases: log2 ratio of Biotin-Ahx-Ub-VS probe labelling (fragment/DMSO); higher = less target engagement (more negative = stronger competition), active = hit call of the paper (q ≤ 0.05, log2 ratio ≤ -1)
Settings in all cases: compound concentration: 200 uM; treatment time: 3 h
USP34 = USP34 (UniProt Q70CQ2)
Outline: (§1)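 HEK293T lysate, 495 µg per sample in Tris/CHAPS/IGEPAL buffer with protease inhibitors, was treated in triplicate with fragment at 200 µM or vehicle for 3 h and then with Biotin-Ahx-Ub-VS at 0.5 µM final for 1 h. Labelled DUBs were NeutrAvidin-enriched, digested with LysC and trypsin, and run by diaPASEF LC-MS/MS. Spectronaut label-free quantities were global-median-normalised, and values are average log2 fragment/vehicle ratios by unpaired t-test on proteins with ≥2 unique peptides.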

USP36 = target: T1, USP36 (UniProt Q9P275)
T1 sequence (whole entry): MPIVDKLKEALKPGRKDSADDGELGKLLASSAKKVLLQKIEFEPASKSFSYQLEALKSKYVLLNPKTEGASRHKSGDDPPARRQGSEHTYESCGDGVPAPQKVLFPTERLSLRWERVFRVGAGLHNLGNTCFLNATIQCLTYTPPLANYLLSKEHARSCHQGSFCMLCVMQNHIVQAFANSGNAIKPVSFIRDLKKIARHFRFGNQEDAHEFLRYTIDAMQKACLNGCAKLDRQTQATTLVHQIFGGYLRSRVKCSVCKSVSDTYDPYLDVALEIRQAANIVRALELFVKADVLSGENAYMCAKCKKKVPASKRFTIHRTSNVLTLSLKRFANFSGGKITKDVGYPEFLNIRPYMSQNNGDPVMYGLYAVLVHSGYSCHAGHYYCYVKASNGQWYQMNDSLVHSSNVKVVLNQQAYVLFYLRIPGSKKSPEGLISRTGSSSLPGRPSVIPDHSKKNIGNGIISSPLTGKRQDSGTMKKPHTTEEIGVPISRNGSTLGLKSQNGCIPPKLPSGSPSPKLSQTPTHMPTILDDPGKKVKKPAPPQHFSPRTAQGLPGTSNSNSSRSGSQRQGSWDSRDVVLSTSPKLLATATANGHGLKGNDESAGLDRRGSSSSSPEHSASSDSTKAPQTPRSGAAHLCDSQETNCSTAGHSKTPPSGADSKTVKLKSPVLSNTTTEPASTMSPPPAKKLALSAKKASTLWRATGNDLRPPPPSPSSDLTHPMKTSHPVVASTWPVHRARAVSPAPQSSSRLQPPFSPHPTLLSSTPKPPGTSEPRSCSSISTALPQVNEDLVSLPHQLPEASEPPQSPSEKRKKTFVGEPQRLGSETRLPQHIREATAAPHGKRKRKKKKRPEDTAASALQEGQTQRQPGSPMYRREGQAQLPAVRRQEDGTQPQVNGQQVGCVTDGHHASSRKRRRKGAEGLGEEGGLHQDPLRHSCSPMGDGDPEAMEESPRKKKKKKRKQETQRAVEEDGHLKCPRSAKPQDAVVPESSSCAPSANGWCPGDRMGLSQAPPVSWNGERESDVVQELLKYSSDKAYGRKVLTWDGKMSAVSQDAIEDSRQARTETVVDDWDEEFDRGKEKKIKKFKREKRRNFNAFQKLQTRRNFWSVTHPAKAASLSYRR
Outline: as §1

USP38 = target: T2, USP38 (UniProt Q8NB14)
T2 sequence (whole entry): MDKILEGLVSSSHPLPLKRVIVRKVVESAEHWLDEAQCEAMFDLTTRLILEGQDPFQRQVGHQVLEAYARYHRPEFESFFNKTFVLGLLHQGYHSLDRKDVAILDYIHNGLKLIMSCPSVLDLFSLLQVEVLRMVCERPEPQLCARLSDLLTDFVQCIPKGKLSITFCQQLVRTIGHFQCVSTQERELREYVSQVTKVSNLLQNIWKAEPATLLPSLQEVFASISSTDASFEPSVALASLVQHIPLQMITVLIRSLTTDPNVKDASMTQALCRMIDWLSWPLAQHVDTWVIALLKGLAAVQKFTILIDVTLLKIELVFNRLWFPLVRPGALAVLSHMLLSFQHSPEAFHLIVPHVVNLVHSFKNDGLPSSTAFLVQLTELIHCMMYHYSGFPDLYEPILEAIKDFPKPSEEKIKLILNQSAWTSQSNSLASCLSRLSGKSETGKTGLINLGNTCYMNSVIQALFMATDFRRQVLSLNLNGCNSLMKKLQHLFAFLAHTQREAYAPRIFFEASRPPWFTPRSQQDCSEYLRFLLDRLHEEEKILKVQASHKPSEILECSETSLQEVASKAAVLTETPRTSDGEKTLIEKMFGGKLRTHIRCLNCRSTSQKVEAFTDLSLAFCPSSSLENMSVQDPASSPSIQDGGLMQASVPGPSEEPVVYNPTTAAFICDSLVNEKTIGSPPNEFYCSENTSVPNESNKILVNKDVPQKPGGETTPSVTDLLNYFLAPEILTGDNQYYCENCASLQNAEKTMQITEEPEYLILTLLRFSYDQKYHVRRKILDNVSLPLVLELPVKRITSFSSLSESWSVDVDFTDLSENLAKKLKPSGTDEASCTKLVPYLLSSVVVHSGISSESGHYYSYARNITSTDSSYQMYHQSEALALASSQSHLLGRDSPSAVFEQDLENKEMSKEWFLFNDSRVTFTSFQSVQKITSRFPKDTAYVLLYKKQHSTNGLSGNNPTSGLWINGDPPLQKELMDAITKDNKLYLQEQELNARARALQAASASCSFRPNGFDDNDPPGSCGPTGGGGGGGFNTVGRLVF
Outline: as §1

USP39 = target: T3, USP39 (UniProt Q53GS9)
T3 sequence (whole entry): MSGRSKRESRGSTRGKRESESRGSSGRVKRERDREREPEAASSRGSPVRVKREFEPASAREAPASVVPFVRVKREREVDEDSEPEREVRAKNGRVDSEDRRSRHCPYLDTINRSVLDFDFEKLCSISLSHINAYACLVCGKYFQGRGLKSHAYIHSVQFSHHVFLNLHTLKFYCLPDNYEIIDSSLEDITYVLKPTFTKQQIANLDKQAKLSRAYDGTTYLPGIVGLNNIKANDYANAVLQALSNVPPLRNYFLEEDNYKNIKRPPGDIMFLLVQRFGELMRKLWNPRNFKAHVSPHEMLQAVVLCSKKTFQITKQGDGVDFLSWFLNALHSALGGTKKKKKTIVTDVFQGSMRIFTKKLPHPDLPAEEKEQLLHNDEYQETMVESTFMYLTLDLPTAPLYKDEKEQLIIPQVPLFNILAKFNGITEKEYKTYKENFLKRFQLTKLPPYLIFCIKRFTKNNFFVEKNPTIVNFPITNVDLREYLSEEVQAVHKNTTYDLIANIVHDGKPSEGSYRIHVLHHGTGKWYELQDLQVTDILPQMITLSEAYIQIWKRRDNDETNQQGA
Outline: as §1

USP4 = target: T4, USP4 (UniProt Q13107)
T4 sequence (whole entry): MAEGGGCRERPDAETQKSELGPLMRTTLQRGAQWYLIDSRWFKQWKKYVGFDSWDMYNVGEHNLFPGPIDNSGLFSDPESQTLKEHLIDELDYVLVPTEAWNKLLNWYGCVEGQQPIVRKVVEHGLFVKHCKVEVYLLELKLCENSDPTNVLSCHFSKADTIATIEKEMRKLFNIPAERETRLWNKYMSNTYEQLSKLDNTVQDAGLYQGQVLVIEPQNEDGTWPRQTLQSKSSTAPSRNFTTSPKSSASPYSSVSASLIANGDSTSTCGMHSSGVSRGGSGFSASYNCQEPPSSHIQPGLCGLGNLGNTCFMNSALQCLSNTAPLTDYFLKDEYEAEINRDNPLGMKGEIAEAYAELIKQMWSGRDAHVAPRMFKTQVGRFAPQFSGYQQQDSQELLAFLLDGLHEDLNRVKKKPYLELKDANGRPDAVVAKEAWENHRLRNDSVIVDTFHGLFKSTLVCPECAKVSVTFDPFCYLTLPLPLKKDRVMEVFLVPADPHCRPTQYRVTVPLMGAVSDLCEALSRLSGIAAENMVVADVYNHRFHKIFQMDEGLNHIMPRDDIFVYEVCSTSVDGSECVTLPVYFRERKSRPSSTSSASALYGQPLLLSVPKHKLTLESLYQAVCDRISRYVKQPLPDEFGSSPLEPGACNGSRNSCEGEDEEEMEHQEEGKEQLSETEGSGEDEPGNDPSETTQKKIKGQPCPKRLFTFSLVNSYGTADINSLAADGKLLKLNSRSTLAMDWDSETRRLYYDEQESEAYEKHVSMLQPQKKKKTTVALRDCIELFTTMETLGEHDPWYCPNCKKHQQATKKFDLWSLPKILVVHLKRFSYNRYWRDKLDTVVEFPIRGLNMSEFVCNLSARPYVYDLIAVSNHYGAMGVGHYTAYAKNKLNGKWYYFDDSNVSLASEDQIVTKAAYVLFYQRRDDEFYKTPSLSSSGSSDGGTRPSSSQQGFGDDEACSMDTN
Outline: as §1

Measured: log2 ratio of Biotin-Ahx-Ub-VS probe labelling

Chain of USP34 (Q70CQ2 whole entry, the tested form may be a part): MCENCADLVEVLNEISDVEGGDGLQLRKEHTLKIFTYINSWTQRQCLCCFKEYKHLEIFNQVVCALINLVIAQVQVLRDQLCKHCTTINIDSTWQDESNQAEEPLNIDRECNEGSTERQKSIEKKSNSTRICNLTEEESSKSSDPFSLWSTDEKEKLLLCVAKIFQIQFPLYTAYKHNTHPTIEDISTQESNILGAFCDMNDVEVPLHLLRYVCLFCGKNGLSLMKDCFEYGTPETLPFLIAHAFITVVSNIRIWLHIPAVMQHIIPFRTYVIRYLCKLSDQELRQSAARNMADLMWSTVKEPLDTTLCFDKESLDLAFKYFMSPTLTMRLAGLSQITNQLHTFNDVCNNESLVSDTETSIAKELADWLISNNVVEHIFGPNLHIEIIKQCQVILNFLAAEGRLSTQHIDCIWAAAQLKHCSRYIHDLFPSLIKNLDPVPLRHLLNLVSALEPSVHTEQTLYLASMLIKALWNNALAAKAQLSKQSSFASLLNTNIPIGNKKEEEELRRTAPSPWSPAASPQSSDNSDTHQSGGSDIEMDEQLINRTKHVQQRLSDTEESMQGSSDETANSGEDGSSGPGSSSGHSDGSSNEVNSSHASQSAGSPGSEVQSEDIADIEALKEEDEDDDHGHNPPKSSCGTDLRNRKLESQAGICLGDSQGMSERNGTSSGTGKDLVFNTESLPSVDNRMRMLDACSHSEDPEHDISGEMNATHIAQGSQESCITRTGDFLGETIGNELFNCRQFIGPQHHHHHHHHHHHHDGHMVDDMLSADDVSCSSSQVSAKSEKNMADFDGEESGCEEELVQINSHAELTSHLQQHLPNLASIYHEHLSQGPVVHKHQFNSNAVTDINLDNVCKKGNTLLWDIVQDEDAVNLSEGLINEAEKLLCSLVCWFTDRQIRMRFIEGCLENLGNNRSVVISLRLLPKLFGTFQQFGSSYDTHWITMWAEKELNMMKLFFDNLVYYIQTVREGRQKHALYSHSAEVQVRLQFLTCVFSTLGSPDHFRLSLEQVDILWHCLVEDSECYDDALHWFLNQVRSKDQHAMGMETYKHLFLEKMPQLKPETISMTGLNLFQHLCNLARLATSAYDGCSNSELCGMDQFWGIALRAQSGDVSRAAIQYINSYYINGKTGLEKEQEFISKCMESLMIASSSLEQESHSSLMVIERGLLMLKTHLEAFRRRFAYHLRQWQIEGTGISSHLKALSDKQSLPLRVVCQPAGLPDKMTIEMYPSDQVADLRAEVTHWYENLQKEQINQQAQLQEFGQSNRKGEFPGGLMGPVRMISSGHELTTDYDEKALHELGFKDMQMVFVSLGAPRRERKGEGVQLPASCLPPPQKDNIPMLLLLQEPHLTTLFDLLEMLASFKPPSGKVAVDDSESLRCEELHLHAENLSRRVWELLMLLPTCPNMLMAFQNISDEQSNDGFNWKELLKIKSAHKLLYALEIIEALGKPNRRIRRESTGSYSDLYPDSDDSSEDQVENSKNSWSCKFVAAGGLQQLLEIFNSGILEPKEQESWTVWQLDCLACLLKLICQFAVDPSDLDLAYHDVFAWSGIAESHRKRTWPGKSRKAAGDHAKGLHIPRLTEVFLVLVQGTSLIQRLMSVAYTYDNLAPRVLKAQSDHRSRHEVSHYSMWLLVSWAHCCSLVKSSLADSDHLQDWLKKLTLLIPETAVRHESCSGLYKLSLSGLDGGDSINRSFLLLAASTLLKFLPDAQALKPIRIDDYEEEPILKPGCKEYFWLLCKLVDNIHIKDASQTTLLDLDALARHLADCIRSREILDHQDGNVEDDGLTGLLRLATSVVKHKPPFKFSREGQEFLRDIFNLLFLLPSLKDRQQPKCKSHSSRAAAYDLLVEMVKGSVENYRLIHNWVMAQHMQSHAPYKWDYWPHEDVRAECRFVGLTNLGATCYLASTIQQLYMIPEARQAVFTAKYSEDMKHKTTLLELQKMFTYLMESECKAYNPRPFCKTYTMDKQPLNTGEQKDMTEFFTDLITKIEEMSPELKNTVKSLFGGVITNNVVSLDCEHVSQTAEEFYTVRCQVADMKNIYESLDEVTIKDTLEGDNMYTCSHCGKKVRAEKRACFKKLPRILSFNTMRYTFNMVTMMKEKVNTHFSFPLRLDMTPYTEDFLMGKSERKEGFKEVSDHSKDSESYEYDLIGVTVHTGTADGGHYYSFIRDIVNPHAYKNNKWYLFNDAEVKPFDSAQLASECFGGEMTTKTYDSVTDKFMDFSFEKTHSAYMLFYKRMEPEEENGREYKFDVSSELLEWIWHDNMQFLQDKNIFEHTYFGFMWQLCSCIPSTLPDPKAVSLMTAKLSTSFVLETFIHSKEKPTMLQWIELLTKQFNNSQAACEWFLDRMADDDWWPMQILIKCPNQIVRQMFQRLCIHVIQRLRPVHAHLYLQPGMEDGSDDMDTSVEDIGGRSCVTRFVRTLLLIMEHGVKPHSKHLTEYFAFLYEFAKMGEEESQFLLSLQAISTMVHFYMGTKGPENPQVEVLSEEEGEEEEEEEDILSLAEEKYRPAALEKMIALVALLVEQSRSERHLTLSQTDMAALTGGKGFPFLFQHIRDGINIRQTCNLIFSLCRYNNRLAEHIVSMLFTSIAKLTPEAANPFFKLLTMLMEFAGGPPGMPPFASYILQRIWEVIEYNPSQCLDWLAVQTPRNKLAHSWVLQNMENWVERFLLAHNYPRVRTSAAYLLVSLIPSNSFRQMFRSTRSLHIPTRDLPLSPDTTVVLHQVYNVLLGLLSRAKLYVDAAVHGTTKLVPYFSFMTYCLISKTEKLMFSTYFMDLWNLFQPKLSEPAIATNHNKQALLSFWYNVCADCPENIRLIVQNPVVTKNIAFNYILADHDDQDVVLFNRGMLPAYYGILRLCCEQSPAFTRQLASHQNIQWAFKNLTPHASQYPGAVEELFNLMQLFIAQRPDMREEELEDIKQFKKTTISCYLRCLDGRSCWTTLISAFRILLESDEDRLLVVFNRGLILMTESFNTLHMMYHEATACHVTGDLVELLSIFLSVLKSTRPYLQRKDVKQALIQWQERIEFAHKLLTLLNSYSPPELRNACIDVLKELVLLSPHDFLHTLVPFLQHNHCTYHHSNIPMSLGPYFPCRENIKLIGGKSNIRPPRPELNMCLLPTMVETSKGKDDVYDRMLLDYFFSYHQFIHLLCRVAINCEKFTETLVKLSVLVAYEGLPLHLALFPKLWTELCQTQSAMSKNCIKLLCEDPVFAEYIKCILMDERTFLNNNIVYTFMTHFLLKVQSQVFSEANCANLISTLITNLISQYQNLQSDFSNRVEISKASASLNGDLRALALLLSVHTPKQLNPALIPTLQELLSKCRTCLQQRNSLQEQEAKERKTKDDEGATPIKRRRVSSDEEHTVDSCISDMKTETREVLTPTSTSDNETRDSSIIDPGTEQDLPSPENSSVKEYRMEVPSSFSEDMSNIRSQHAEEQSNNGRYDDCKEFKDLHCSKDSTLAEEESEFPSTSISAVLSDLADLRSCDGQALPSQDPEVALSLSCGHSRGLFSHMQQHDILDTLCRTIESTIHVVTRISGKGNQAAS

CC1CCc2onc(CNC(=O)CCl)c2C1 (stereo not given)
inactive: USP34 0.0236 | USP36 0.0286 | USP38 0.0155 | USP39 0.358 | USP4 0.094

— the supplement of paper PMC11732987, “Enantioselective OTUD7B fragment discovery through chemoproteomics screening and high-throughput optimisation” (Communications Chemistry, 2025)
